# The list is not random: actives were taken first. Their share in the collection is about 19%.
# Gal4-VP16 FLuc = VP16 counterscreen qHTS for inhibitors of ROR gamma transcriptional activity. Drosophila S2 Gal4-VP16 UAS-luciferase, luminescence, 20 h. Potency, µM (top dose mostly 53.6 µM), for inactives: top-dose activity, negative = inhibition, hits mostly inhibitors. hit rate 3.5% among 310,000. AID 2546, 2010;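 further: Gal4-VP16 expression switched on by copper sulfate through the metallothionein promoter; nearly all actives have a fitted effect of over 50% in size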
# DT40 TDP1 CPT = qHTS for Inhibitors of human tyrosyl-DNA phosphodiesterase 1 (TDP1): qHTS in cells in presence of CPT; chicken DT40 Tdp1-/-;hTDP1 cells + 20 nM CPT, ATP luminescence, 48 h; Potency, µM (top dose mostly 46.2 µM), inactives show at the top dose activity change, negative = growth inhibition, usual class: inhibitors; hit rate 12% among 420,000; further: nearly all actives have a fitted effect of over 55% in size
#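 Chicken DT40 Tdp1-/- cells stably complemented with human TDP1 were seeded at 400 cells/well in medium containing 20 nM camptothecin, exposed to pin-transferred compounds, and grown at 37 °C for at least 48 hr. Viability was read as ATP luminescence.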
# TDP1 cell noCPT = qHTS for Inhibitors of human tyrosyl-DNA phosphodiesterase 1 (TDP1): qHTS in cells in absence of CPT; DT40 Tdp1-/- hTDP1 cells, no CPT, ATP luminescence, 48 h; Potency, µM (highest dose often 46.2 µM), for the others: at the highest dose activity change, negative = growth inhibition, actives largely listed as inhibitors; hit rate 15% among 420,000; further: nearly all actives have a fitted effect of over 55% in size
#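 Camptothecin absent (DMSO only). Human TDP1-complemented DT40 knockout cells, 400 cells/well, 37 °C for minimum 48 hr; ATP measured via CellTiter-Glo, 30 min dark incubation, luminescence.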
# RORg inh = qHTS for inhibitors of ROR gamma transcriptional activity | hit rate 5.4% among 310,000 | Nuclear receptor ROR-gamma (Mus musculus), P51450 | Potency, µM (series often up to 53.6 µM), for the others: top-dose activity change, negative = inhibition, hits mostly inhibitors | Drosophila S2 Gal4-RORgamma UAS-luciferase reporter, 20 h; further: nearly all actives have a fitted effect of over 60% in size
#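 Stable Schneider cell line, Gal4 DNA-binding domain fused to ROR gamma, UAS-luciferase. Cmpd 1 hr RT → CuSO4 700 uM final → 20 hr RT → luciferase reagent 10 min → luminescence.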
# TDP1 inh = qHTS Assay for Inhibitors of Tyrosyl-DNA Phosphodiesterase (TDP1). Tyrosyl-DNA phosphodiesterase 1 (Homo sapiens), Q9NUW8. recombinant TDP1, AlphaScreen DNA substrate cleavage. Potency, µM (highest dose often 130 µM), for the others: at the top dose activity change, negative = inhibition, most hits filed as inhibitors. hit rate 0.28% among 350,000. AID 485290, 2010; further: nearly all actives have a fitted effect of over 40% in size
# Target sequence (Q9NUW8 whole entry, looked up): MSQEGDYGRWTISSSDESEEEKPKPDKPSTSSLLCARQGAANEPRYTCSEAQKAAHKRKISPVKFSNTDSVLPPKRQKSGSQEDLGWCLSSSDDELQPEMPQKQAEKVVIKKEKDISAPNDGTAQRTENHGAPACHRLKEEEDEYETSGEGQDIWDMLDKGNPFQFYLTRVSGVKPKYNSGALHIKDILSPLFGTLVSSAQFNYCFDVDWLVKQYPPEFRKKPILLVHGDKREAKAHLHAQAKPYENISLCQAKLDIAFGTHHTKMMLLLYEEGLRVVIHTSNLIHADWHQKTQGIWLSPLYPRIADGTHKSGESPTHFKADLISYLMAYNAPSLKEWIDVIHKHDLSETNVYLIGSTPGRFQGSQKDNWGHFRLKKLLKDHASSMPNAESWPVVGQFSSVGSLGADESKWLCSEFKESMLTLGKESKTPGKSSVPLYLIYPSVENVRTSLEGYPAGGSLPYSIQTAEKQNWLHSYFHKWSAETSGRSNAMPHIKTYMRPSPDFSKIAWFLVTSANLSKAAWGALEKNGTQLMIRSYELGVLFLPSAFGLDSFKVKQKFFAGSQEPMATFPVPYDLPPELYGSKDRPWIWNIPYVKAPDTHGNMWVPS
#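 AlphaScreen read-out: signal falls as enzyme removes the 3' tyrosine-FITC from a 5'-biotinylated DNA oligo (15 nM, 5 min, RT). Enzyme was E. coli-made recombinant Tdp1 at 1 nM, exposed to compound for 15 min beforehand; beads 10 ug/ml, 10 min.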
# * hit, by the source's call; ? = inconclusive; . = not tested or not shown; [ ] = another dose, or the depositor's remark. The call rests on the fitted dose curve; in most records, active means well fitted curve in the direction sought with a large enough effect; inconclusive means small, poorly fitted or top-dose-only effect, or another doubt; inactive means no such curve, though single readings can be large; an effect the other way counts as inactive or inconclusive. On the % scale 0 is the no-effect control and ±100 the full control effect; potency means the concentration at half of the fitted maximal effect.
SMILES,Gal4-VP16 FLuc,DT40 TDP1 CPT,TDP1 cell noCPT,RORg inh,TDP1 inh
CC1CCCCN1C(=O)c1c([N+](=O)[O-])cnn1C (stereo not given),-6%,-9%,-1%,-44%,3%
CCCCCCCn1c2c(c(=N)c3c1CCC3)CCCC2,5.6µM*,0.41µM*,0.33µM*,6.3µM*,5%
COc1ccc(-c2noc(CN(C)C(=O)c3ccco3)n2)cc1,?,-6%,-18%,20%,7%
CCc1cccc(-n2c(=O)c3cccnc3n2CC(=O)Nc2ccc(OC)c(Cl)c2)c1,.,21µM*,26µM*,.,5%
O=C(NCCN1CCC(n2c(=O)[nH]c3ccccc32)CC1)c1ccncc1,.,-48%,-47%,.,.
COc1ccccc1-n1c(Cc2cccs2)n[nH]c1=S,-17%,22%,-7%,10µM*,-3%
CN(C)c1ccc(C(=O)/C=C/c2ccco2)cc1,?,15µM*,?,?,0%
Cc1ccc(C(OCC(O)CNC(CO)C(O)c2ccc([N+](=O)[O-])cc2)c2ccccc2)cc1 (stereo not given),-4%,?,15µM*,0%,.
CN1C(=O)c2ccccc2Sc2ccc(NC(=O)Nc3ccccc3F)cc21,.,?,?,.,11%
Cc1ccsc1C(=O)N/N=C/c1ccc2c(c1)OCO2,?,?,?,?,5%
COc1cc(N(C)C)ccc1/C=C/c1ccnc2ccccc12,.,10µM*,25µM*,.,.
CCN1CCN(CCCNC(=O)c2ccc3c(c2)N(Cc2ccc(C)cc2)CCS3)CC1,-2%,?,?,6%,9%
O=C(O)c1ccccc1-n1cnnn1,-9%,-3%,15%,-4%,.
O=C(O)CNC(=O)/C=C/c1ccc(Cl)cc1Cl,-8%,-3%,11%,-19%,-5%
CCOc1ccc(CCNC(=O)CN2C(=O)COc3ccc(S(=O)(=O)N(CC)CC)cc32)cc1,.,23µM*,?,.,6%
O=C(CSC1=NCCS1)Nc1ccc(S(=O)(=O)N2CCCCCC2)cc1,0%,?,?,-14%,2%
CN(C)c1ccc(C=NN2C(=O)CSC2=S)c(Cl)c1,.,?,-24%,.,.
CCOc1ccc(Sc2cc(C(=O)NCCc3ccc(OC)c(OC)c3)c3ccccc3n2)cc1,.,3.7µM*,5.8µM*,.,0%
COc1ccc2c(CC(=O)OCC(=O)Nc3cccc(S(N)(=O)=O)c3)coc2c1,-2%,-19%,2%,26%,.
CC[n+]1c(/C=C/c2cc([N+](=O)[O-])ccc2O)ccc2ccccc21,3%,?,23µM*,33%,.
Cc1ccc(C2(c3ccccc3)NC(=O)N(CC(=O)N3CC(=O)Nc4ccccc43)C2=O)cc1C (stereo not given),.,?,23µM*,.,2%
Cc1cnc(Nc2nc3ccccc3o2)nc1C(=O)Nc1cccc(C(F)(F)F)c1,?,23µM*,21µM*,?,7%
Cc1ccc(S(=O)(=O)CCC(=O)OCc2ccc(Cl)cc2)cc1,0%,-24%,3%,11%,-4%
O=C(Nc1nc(COc2ccccc2)cs1)C1CCC1,?,23µM*,16µM*,?,3%[56.1 µM]
COc1ccc(CCN2C(=O)CN(C3CCCCCC3)C(=O)C2c2ccc(OC(C)C)c(OC)c2)cc1OC (stereo not given),.,?,?,.,10%
SMILES,Gal4-VP16 FLuc,DT40 TDP1 CPT,TDP1 cell noCPT,RORg inh,TDP1 inh
O=C(N/N=C/c1ccc([N+](=O)[O-])o1)c1sc2ccccc2c1Cl,3.2µM*,23µM*,26µM*,2.5µM*,.
O=S(=O)(c1ccccc1)N1CCCc2ccccc21,5%,.,.,1%,.
Cc1sc(NC(=O)c2ccccc2)c(C(c2ccc(Cl)cc2)N2CCN(CCO)CC2)c1C (stereo not given),22µM*,23µM*,26µM*,?,-2%
COc1ccc(NC(=O)CC2SC3=NCCN3C2=O)cc1 (stereo not given),4%[10 µM],9%,3%,0%,8%
COc1ccc(CCNC(=O)C(=O)NCC2CCCN2S(=O)(=O)c2cc(C)ccc2C)cc1 (stereo not given),.,?,?,.,3%
COc1ccc(Nc2c3c(nc4nncn24)CCC3)cc1OC,.,?,?,.,0%
O=C(NNC(=O)c1ccccc1[N+](=O)[O-])c1ccco1,?,-8%,-14%,-2%,-2%
O=C(CN1CCc2ccccc2C1)NCc1ccco1,-2%,-18%,-10%,-3%,6%
CN(Cc1ccccc1)C(=O)c1nc2ccccn2c1CN1CCCC1c1nccs1 (stereo not given),20%,?,?,?,7%
C[C@@H](OC(=O)c1[nH]cnc1C(=O)NCc1ccc(CNC(=O)OC(C)(C)C)cc1)c1ccccc1,.,21µM*,16µM*,.,5%
Cc1ccc(OCCSc2ncnc3sc(C)c(C)c23)cc1C,-15%,-29%,?,11µM*,5%
COc1ccc(/C=N/Nc2cc(C)nc3c(C)cccc23)cc1,?,?,21µM*,?,3%
Clc1ccc(C(c2cccs2)N2CCNCC2)cc1 (stereo not given),.,13µM*,18µM*,.,.
O=C(CSc1ncccn1)Nc1ccccc1,8%,-14%,-7%,37%,9%
CCCn1c(SCC(=O)NCc2ccccc2Cl)n[nH]c1=O,0%,-7%,1%,26%,2%
O=C(CSc1nc(=O)n(CCCN2CCOCC2)c2c1CCCC2)Nc1ccccc1Cl,.,-27%,-19%,.,3%
O=C(COc1ccc([N+](=O)[O-])cc1)Nc1ccc(N2CCN(C(=O)c3ccco3)CC2)cc1,-15%,9.2µM*,5.8µM*,23%,3%
O=C(NCCCN1CCCCC1)c1cc(Sc2ccc(Cl)cc2)nc2ccccc12,.,16µM*,23µM*,.,0%
COc1cccc(-c2nc3cc4c(cc3cc2CN(C(=O)c2csc(C)n2)C2CC2)CCC4)c1OC,.,-12%[9.04 µM],23µM*,.,.
COc1cccc(C(=O)/C=C/c2ccc(N3CCCCC3)c([N+](=O)[O-])c2)c1,1%,18µM*,?,10%,12%
CCc1ccccc1-n1c(SCC(=O)c2c(N)n(C3CC3)c(=O)[nH]c2=O)nnc1N1CCOCC1,.,-27%,-11%,.,2%[56.1 µM]
CCc1ccc2oc(-c3cc(N=Cc4cccc(OC)c4O)ccc3O)nc2c1,?,-29%,-25%,11µM*,2%
O=C(C[N+]12CCCc3cccc(c31)CCC2)c1ccc2ccc3cccc4ccc1c2c34,.,6.3µM*,5µM*,.,.

# Screening data from PubChem BioAssay.
